Test results from PubChem BioAssay (NCATS).
Inconclusive results are not listed. Calls of active or inactive are those of the source. Calls come from the whole dose curve.

Each molecule was assayed against Peroxisome proliferator-activated receptor delta (Homo sapiens) (UniProt Q03181) (assay: qHTS assay for small molecule agonists of peroxisome proliferator-activated receptor delta signaling (AID 588534)). Conditions: HEK293T PPARdelta-UAS-bla, beta-lactamase ratio, 18 h; series mostly up to 76.7 µM.
Procedure, shortened: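 Agonist-mode beta-lactamase reporter readout (CCF4 dye, 2 h at RT) after 18 h at 37 °C exposure to a titration; Hill-equation fitting gave EC50 and maximal response.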

Peroxisome proliferator-activated receptor delta (Homo sapiens), sequence (Q03181 whole entry, looked up): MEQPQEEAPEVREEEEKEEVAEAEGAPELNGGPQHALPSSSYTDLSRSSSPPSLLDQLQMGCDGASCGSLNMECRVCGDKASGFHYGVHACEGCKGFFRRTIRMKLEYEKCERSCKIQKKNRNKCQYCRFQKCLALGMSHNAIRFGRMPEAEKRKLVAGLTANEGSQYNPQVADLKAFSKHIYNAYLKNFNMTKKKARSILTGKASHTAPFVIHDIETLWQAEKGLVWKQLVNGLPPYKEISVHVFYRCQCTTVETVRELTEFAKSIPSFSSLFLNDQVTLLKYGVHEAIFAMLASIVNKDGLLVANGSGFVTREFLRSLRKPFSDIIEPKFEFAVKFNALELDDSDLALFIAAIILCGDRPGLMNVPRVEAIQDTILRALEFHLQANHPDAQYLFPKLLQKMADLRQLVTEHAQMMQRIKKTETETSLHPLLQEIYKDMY

Row | Structure (SMILES) | outcome
1 | O=C1OC2(c3cc(Br)c(O)c(Br)c3Oc3c2cc(Br)c(O)c3Br)c2c(Cl)c(Cl)c(Cl)c(Cl)c21 | inactive
2 | NC(=O)c1cccc([N+](=O)[O-])c1 | inactive
3 | NS(=O)(=O)O | inactive
4 | COc1nc(C)nc(NC(=O)NS(=O)(=O)c2ccccc2OCCCl)n1 | inactive
5 | COC(=O)C(C)Oc1ccc(Oc2ncc(C(F)(F)F)cc2Cl)cc1 (stereo unspecified) | inactive
6 | C[C@H]1C[C@H]2[C@@H]3CCC4=CC(=O)C=C[C@]4(C)[C@@]3(F)[C@@H](O)C[C@]2(C)[C@@]1(O)C(=O)CO | inactive
7 | CCCOCC(C)O (stereo unspecified) | inactive
8 | CCC(=O)/C=C/C1C(C)=CCCC1(C)C (stereo unspecified) | inactive
9 | Cc1ccc(C)c([N+](=O)[O-])c1 | inactive
10 | OCCC(F)(F)C(F)(F)C(F)(F)C(F)(F)C(F)(F)C(F)(F)C(F)(F)C(F)(F)F | inactive
11 | CCCCC(CC)C(=O)OCCOCCOCCOC(=O)C(CC)CCCC (stereo unspecified) | inactive
